Screening data deposited in PubChem BioAssay by several laboratories.
PrPC surface inh: inhibitors of human cell surface prion protein PrPC, primary screen, cell-based, TR-FRET. TR-FRET read-out. inhibition, % at 13.8 µM. hit rate 0.43% among 370,000; in the data active means inhibition above about 24%; further: 0% = median of the test wells and 100% = reference compound wells
SSB-PriA inh: inhibitors of Klebsiella pneumoniae PriA binding to SSB C-terminal tail, primary screen, biochemical, AlphaScreen; PriA–SSB C-terminal tail interaction (Klebsiella pneumoniae); AlphaScreen SSBct-PriA binding, biotinylated peptide; inhibition, % at 33 µM; hit rate 0.6% among 430,000; in the data active means inhibition mostly above about 37%, no sharp cut-off; inactive means mostly below about 20%;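 further: plate controls were negative control peptide for no effect and reference peptide for full effect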
PfHsp40 yeast: rescue of yeast from PfHsp40 toxicity, primary screen, S. cerevisiae, ATP luminescence | S. cerevisiae expressing PfHsp40, growth rescue | hit rate 0.68% among 340,000 | growth rescue, % at 12.5 µM | AID 504582, 2011; in the data active means growth rescue above about 28%, passing the limit was not always enough; inconclusive means no clear call, values can overlap the other calls;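 further: yeast W303a lacking pdr1 and pdr3 grown in galactose medium; growth measured after three days at 30 °C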
BH1578 lux ind: inducers of Vibrio cholerae quorum light production without autoinducers, primary screen, BH1578 luxS cqsA deficient, single point; V. cholerae BH1578 lux reporter, luminescence, 6 h; activation, % at 18.7 µM; hit rate 0.16% among 350,000; in the data active means activation mostly above about 9.7%, no sharp cut-off; inconclusive means no clear call, values can overlap the other calls; inactive means mostly below about 3.7%
3CLpro inhibitor: SARS-CoV 3CLpro protease inhibitors, primary screen, biochemical, quenched FRET. Replicase polyprotein 1ab (Severe acute respiratory syndrome coronavirus), P0C6X7. recombinant SARS-CoV 3CLpro, quenched FRET peptide cleavage. inhibition, % at 6 µM. hit rate 0.14% among 290,000. AID 1706, 2009; in the data active means inhibition above about 12%
PrP UTR inh: inhibition of PrP 5' UTR reporter expression; cell-based PrP 5' UTR mRNA reporter, plate reader; inhibition, % (concentration not given with the values); hit rate 0.35% among 340,000; in the data active means inhibition above about 52%; further: 0 = median of the neutral control wells
* hit, by the source's call; i = inactive; ? = inconclusive; nt = no result shown; ! = not active in a repeat. Hits are enriched below; roughly 1.6% of the tested compounds scored in any of these assays.

SMILES | PrPC surface inh | SSB-PriA inh | PfHsp40 yeast | BH1578 lux ind | 3CLpro inhibitor | PrP UTR inh
COc1cccc2cc(C(=O)NCCn3ccc(-c4cccs4)n3)oc12 | nt | -2.0 | nt | nt | nt | nt
O=C(CN1CC(=O)Oc2ccccc21)OCC(=O)c1cccc(Br)c1 | nt | 77.2* | -0.4 | -0.2 | 2.7 | -14.4
CC(C(=O)NCc1ccccc1)N1C(=O)c2ccccc2C1=O (configuration not stated) | 6.6 | -17.0 | -0.4 | i | 3.3 | -23.6
O=C(CN1CC(=O)Oc2ccccc21)OCC(=O)c1ccccc1 | 2.8 | 92.4* | -0.3 | i | -1.3 | -19.3
COc1ccc(-c2sc3ccccc3c2C#CCO)cc1 | -9.8 | -29.0 | 31.4* | i | 3.1 | -11.9
Cc1ccc(CCNc2ncnc(Cl)c2N)cc1 | 7.2 | 2.5 | 733.5* | -0.8 | nt | -51.1
C[C@@H](C(=O)NCc1ccccc1)N1C(=O)C2CC=CCC2C1=O (some centres not stated) | -0.6 | -10.9 | -0.9 | 25.0* | -1.2 | -13.6
CCc1ccc(C2=NNC(=Nc3cccc(S(=O)(=O)N(C)C)c3)SC2)cc1 | 18.2 | 42.3* | -1.6 | -0.3 | 0.3 | -13.8
COc1ccc(N2Cc3cc(Cl)cc(OC)c3OCC2=O)cc1Cl | nt | -18.0 | nt | nt | nt | nt
COCCn1c(C)cc(C2=NNC(=Nc3ccc(Cl)cc3Cl)SC2)c1C | -2.0 | 6.5 | 0.0 | i | 4.7 | -20.1
CNC(=O)NC(=O)CSc1ccc(S(=O)(=O)N2CCOCC2)cn1 | -0.4 | 5.0 | 33.1* | 0.5 | nt | -17.4
Oc1ccc(-c2nc3ccccc3s2)c(O)c1 | 9.5 | -18.0 | 243.8* | -3.2 | 1.6 | -66.7
Cc1csc(C(=O)NCc2nn(CCN3CCCC3)c(=O)c3ccccc23)c1 | nt | 45.0* | nt | nt | nt | nt
O=C(CSc1nc2c(-c3ccccc3)c[nH]c2c(=O)n1C1CC1)NCCc1ccccc1 | nt | -13.0 | nt | nt | nt | nt
CCNc1cc(C)nc(NCCNC(=O)COc2cc(-n3cccn3)nc(C)n2)n1 | nt | -7.0 | nt | nt | nt | nt
COc1ccccc1OCC(=O)Nc1cccc(C(=O)O)c1 | nt | -16.0 | nt | nt | nt | nt
COc1ccc(-c2sc3ccccc3c2/C=C/c2ccncc2)cc1 | 5.4 | -14.1 | 75.4* | -0.4 | nt | -4.2
COc1ccc(S(=O)(=O)N(CC(C)C)C2CCS(=O)(=O)C2)cc1OC (configuration not stated) | -2.8 | 38.3* | -1.7 | -1.1 | nt | -37.5
CCCn1c(=N)c(C(=O)NC2CCCC2)cc2c(=O)n3cccc(C)c3nc21 | -25.7 | -1.3 | 2.9 | 16.7* | -5.8 | -9.8
CCCn1c(=O)c2ccc(C(=O)N[C@@H](C)CC)cc2n2c(SCc3c(F)cccc3Cl)nnc12 | nt | -18.0 | nt | nt | nt | nt
Cc1ccc(OCCNC(=O)c2cc(-n3cnnc3)ccc2Cl)cc1C | 0.1 | -6.8 | -0.9 | -6.9 | -1.8 | -22.6
CCCCC1=CC2=C(c3ccco3)C(=O)C(C)(OC(=O)c3ccc(OC)cc3)C(=O)C2=CN1Cc1ccccc1 (configuration not stated) | 31.0* | 2.5 | 0.2 | i | nt | -4.9
O=[N+]([O-])c1c(Nc2ccccc2O)cc(Cl)c2nonc12 | -21.2 | 16.8 | -1.6 | i | 4.4 | -22.5
Oc1ccccc1Nc1nc(NCc2ccccc2)c2ccccc2n1 | 0.8 | 49.7* | 0.3 | -0.4 | 0.6 | -17.6
O=C(O)c1cccc2c1-c1ccc(Cl)cc1C2 | 8.2 | -11.8 | 44.3* | i | nt | -2.1
SMILES | PrPC surface inh | SSB-PriA inh | PfHsp40 yeast | BH1578 lux ind | 3CLpro inhibitor | PrP UTR inh
COc1ccc(Cl)cc1NC(=O)C1CN(S(=O)(=O)C2CC2)C1 | nt | -11.0 | nt | nt | nt | nt
Cc1cccc(C(=O)OCC(=O)c2ccc3c(c2)NC(=O)CO3)c1 | -1.1 | -20.1 | 2.1 | -1.0 | nt | -29.0
O=C(CC(=O)c1c(F)cccc1Cl)c1ccccc1O | -8.9 | -8.0 | 112.1* | -1.2 | 6.5 | nt
NC(=O)c1ccccc1OCC#CCNC(=O)Cn1c(=O)oc2ccccc21 | nt | -2.0 | nt | nt | nt | nt
Cc1ccc2cc(CN(Cc3ccco3)C(=O)c3cccs3)c(=O)[nH]c2c1 | 4.3 | 1.9 | 42.2* | nt | 6.3 | -25.4
O=C(Nc1nncs1)c1cc(Cl)ccn1 | nt | 123.5* | nt | nt | nt | nt
CCOCCn1c(=NC(=O)C(C)C)sc2cc(NC(C)=O)ccc21 | nt | 37.0* | nt | nt | nt | nt
COc1ccccc1Nc1ccc2c(O)cc(S(=O)(=O)O)cc2c1 | -6.2 | 51.4* | 3.7 | i | nt | 8.5
Fc1cccc(/C=N/Nc2nncc3ccccc23)c1 | -0.2 | nt | -1.8 | 0.1 | -4.4 | -2.8
Nc1nonc1-n1nnc(C(=O)N/N=C/c2cccc(Cl)c2)c1CN1CCCC1 | -4.8 | nt | -0.2 | 32.0* | nt | -22.5
Cc1ccc(S(=O)(=O)NCCCC(=O)O)cc1 | 0.0 | -5.7 | -1.2 | -0.1 | -2.6 | -14.5
Cc1sc(NC(=S)NC(=O)c2ccco2)c(C(N)=O)c1C | 3.1 | -1.0 | -0.5 | -0.1 | 1.5 | -34.2
O=c1[nH]c2cc([N+](=O)[O-])ccc2c2ccccc12 | -24.7 | -2.9 | 0.5 | 0.8 | nt | -5.6
O=C(O)c1c2c(nc3ccccc13)CCN(Cc1ccccc1)C2 | nt | -2.0 | nt | nt | nt | nt
CC(=NNc1nc2ccc(Cl)cc2o1)c1ccccc1 | nt | -0.3 | nt | nt | nt | nt
COc1cc(C)ccc1OCC(=O)OCC(=O)c1[nH]c(C)c(C(C)=O)c1C | 7.6 | 7.0 | 0.5 | i | nt | -20.6
O=C(CSc1nc2cc(-c3ccccc3)[nH]c2c(=O)n1Cc1ccccc1)Nc1ccc2c(c1)OCO2 | nt | -4.0 | nt | nt | nt | nt
COc1ccc(NC(=O)c2nc[nH]c2C(=O)N[C@@H](CC(C)C)C(=O)OC(C)(C)C)cc1 | 2.3 | -9.1 | 27.4* | 1.2 | nt | -6.6
Fc1ccc2cnc(-c3ccccc3)c(-c3cccc(C(F)(F)F)c3)c2c1 | 0.9 | -1.0 | -1.6 | -0.6 | nt | -23.4
CC(Nc1cccc2ccccc12)C(=O)NN=Cc1ccccn1 (configuration not stated) | nt | 85.1* | nt | nt | nt | nt
CCn1nc([N+](=O)[O-])c(C(C#N)c2nc3cc(C(F)(F)F)ccc3s2)c(Cl)c1=O (configuration not stated) | -30.8 | 73.3* | 3.4 | -0.2 | 3.8 | -32.0
Cc1ccc(-c2nn(C)c(=O)c3ccccc23)cc1CO | -6.7 | -4.3 | -0.2 | 16.7* | 6.1 | -12.7
C(=NNc1nc2ccccc2[nH]1)c1ccccn1 | nt | 0.5 | nt | nt | nt | nt
Cc1onc(-c2ccccc2)c1C(=O)NCc1ccc2c(c1)OCO2 | 6.4 | -10.7 | 0.3 | i | 3.6 | -1.5
Cc1ccc(-c2cn(C[C@H]3CC[C@@H]([C@@H]4CC[C@H](Cn5cc(-c6ccc(C)cc6)nn5)O4)O3)nn2)cc1 | -3.3 | -24.7 | -0.7 | i | -5.6 | -13.1
COc1ccc(Cl)cc1S(=O)(=O)Nc1ccc(-n2c(C)nc3ccccc3c2=O)cc1 | nt | 5.0 | nt | nt | nt | nt
